According to PubChem BioAssay (EPA / NIEHS):
The source made the active and inactive calls. The calls were made as follows: active = hit-call score of the fitted dose curve at least 0.9, where 1 is the maximum; inactive = score below 0.9.

Experiments:
[1] = ATG_GLI_CIS: Attagene CIS-FACTORIAL HepG2 Assay for human Zinc Finger Protein GLI1 (AID 2282945); settings: HepG2, Attagene cis-factorial reporter mRNA, GLI element; actives raise or lower the signal
How it was run: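 Transiently transfected HepG2 cells report endogenous transcription factor activity via cis-element-driven reporter units. After 24 h compound exposure, reporter mRNA was measured by RT-PCR with capillary electrophoresis; bidirectional fitting against DMSO baseline.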

[2] = target: Bile acid receptor (Homo sapiens) (UniProt Q96RI1); assay: ATG_IR1_CIS: Attagene CIS-FACTORIAL HepG2 Assay for human Nuclear Receptor Subfamily 1 Group H Member 4 (NR1H4), IR1 submotif (AID 2282946); settings: IR1 reporter transcription, actives raise or lower the signal
Chain of Bile acid receptor (Homo sapiens) (Q96RI1 whole entry, looked up): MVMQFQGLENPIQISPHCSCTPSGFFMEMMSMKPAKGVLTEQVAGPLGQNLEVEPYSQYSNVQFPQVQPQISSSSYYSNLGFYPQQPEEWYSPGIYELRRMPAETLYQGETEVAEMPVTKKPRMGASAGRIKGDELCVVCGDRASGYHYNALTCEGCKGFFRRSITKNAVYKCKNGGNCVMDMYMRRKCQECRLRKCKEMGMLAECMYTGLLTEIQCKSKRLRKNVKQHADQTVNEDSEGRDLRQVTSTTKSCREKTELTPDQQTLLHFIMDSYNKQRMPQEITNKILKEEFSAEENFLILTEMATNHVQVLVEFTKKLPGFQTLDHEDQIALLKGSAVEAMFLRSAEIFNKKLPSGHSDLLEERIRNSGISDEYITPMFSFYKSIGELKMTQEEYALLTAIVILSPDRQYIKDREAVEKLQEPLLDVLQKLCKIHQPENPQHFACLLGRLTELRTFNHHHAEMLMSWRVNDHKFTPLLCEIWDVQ
How it was run: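 Fluorescence of capillary-separated, HpaI-digested RT-PCR reporter products gave IR1-element mRNA induction in HepG2 cells 24 h after dosing. Endogenous transcription factors drove the cis-regulated reporters; activity was fitted bidirectionally against DMSO.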

[3] = ATG_GRE_CIS: Attagene CIS-FACTORIAL HepG2 Assay for human Glucocorticoid Response Elements (GRE) (AID 2282947); settings: HepG2 GRE cis-reporter, Attagene multiplex mRNA; actives raise or lower the signal
How it was run: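 Fluorescence intensity of reporter-specific cDNA fragments, separated by capillary electrophoresis, provides the signal. Constructs carry cis-regulating promoters in transiently transfected HepG2 liver cells; 24 h incubation; fitting is bidirectional against DMSO.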

[4] = ATG_ISRE_CIS: Attagene CIS-FACTORIAL HepG2 Assay for human Interferon Regulatory Factor 1 (IRF1) binding to an Interferon-Stimulated Response Element (ISRE) (AID 2282948); settings: HepG2 ISRE cis-reporter (Attagene), mRNA transcription readout; actives raise or lower the signal
How it was run: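 Signal reflects induction or loss of ISRE-linked reporter mRNA in transiently transfected HepG2 cells after a 24 h treatment, detected by fluorescent RT-PCR fragments on capillary electrophoresis and normalised to DMSO.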

[5] = ATG_M_32_CIS: Attagene CIS-FACTORIAL HepG2 Assay for M32 Transcription Factor (Internal Marker) (AID 2282949); settings: HepG2 Attagene cis-factorial M32 reporter, mRNA; actives raise or lower the signal;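 also: background control marker of the multiplexed CIS panel rather than a real target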
How it was run: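 HepG2 transfectants (cis-regulated reporter transcription units) dosed 24 h. Reporter mRNA by RT-PCR plus CE, analysed as gain or loss relative to DMSO.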

[6] = ATG_M_06_CIS: Attagene CIS-FACTORIAL HepG2 Assay for M06 Transcription Factor (Internal Marker) (AID 2282950); settings: HepG2 Attagene CIS-FACTORIAL M06 internal marker reporter; actives raise or lower the signal
How it was run: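 HepG2 liver cells, 24 h exposure. Reporter transcripts from transfected cis-element constructs quantified by RT-PCR/capillary electrophoresis fluorescence. Bidirectional curve fit against DMSO.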

[7] = target: Hypoxia-inducible factor 1-alpha (Homo sapiens) (UniProt Q16665); assay: ATG_HIF1a_CIS: Attagene CIS-FACTORIAL HepG2 Assay for human Hypoxia Inducible Factor 1 (HIF1A) (AID 2282951); settings: HepG2 Attagene cis-factorial HIF1a reporter transcription; actives raise or lower the signal
Chain of Hypoxia-inducible factor 1-alpha (Homo sapiens) (Q16665 whole entry, looked up, the tested form may be a part): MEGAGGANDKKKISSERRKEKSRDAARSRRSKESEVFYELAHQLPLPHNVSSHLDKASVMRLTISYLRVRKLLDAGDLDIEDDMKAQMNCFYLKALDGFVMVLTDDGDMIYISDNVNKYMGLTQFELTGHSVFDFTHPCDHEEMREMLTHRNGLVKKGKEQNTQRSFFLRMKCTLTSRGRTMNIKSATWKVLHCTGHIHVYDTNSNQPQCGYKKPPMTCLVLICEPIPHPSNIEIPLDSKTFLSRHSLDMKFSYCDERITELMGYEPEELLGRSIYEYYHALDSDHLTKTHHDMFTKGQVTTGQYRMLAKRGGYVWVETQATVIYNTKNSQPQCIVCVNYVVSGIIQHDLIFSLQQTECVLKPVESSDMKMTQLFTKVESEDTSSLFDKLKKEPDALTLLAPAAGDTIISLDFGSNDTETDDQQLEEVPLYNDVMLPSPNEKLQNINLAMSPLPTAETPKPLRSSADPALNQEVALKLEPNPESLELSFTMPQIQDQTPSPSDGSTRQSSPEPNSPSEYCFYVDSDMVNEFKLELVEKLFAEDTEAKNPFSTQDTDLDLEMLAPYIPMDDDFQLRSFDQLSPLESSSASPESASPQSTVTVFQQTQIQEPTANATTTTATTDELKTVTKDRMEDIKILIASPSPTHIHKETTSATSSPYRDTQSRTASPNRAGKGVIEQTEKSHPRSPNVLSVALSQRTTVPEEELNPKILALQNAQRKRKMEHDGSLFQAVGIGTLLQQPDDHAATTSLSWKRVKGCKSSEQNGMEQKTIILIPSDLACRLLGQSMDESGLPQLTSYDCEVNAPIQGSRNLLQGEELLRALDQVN
How it was run: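 Transient MRTU transfection of human HepG2 liver cells, 24 h compound treatment, then total RNA isolation, oligo(dT) reverse transcription, PCR amplification, fluorescent labelling and capillary electrophoresis of reporter fragments. Gain or loss relative to DMSO.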

[8] = target: Hepatocyte nuclear factor 6 (Homo sapiens) (UniProt Q9UBC0); assay: ATG_HNF6_CIS: Attagene CIS-FACTORIAL HepG2 Assay for human Hepatocyte Nuclear Factor 6 (HNF6) (AID 2282952); settings: HepG2 Attagene cis-factorial HNF6 reporter transcription; actives raise or lower the signal
Chain of Hepatocyte nuclear factor 6 (Homo sapiens) (Q9UBC0 whole entry, looked up, the tested form may be a part): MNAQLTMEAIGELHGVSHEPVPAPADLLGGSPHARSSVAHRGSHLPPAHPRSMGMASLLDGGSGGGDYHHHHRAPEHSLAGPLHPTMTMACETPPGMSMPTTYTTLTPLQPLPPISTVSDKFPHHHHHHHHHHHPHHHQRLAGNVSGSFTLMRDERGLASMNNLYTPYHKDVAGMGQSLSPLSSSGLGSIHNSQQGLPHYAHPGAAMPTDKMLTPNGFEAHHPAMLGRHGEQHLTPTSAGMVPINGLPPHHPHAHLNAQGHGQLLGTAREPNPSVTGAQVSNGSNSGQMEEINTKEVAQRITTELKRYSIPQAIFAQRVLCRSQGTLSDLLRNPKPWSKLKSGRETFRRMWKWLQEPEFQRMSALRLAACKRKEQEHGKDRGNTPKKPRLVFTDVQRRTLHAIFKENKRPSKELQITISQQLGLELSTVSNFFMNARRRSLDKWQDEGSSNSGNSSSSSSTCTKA
How it was run: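 Readout: fluorescent reporter-transcript fragments resolved by capillary electrophoresis after RT-PCR, reflecting endogenous factor activity in transfected HepG2. Exposure 24 h. Gain or loss of signal fitted bidirectionally against DMSO.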

[9] = ATG_MRE_CIS: Attagene CIS-FACTORIAL HepG2 Assay for human Metal Responsive Element (MRE) (AID 2282954); settings: HepG2 MRE cis-reporter transcription, Attagene multiplex; actives raise or lower the signal
How it was run: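 Measured here is mRNA induction from an MRE cis-element reporter in HepG2 after 24 h, quantified by fluorescence of labelled RT-PCR products on capillary electrophoresis; gain- and loss-of-signal fits use DMSO as baseline.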

[10] = ATG_PBREM_CIS: Attagene CIS-FACTORIAL HepG2 Assay for human Phenobarbital-responsive Enhancer Module (PBREM) (AID 2282955); settings: HepG2 PBREM cis-reporter, Attagene multiplexed transcription; actives raise or lower the signal
How it was run: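 Endogenous transcription factors in human liver HepG2 cells drive a PBREM cis-element reporter, whose transcript level after 24 h treatment is quantified by RT-PCR with capillary electrophoresis; activity fitted in both directions against DMSO.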

[11] = target: Paired box protein Pax-6 (Homo sapiens) (UniProt P26367); assay: ATG_Pax6_CIS: Attagene CIS-FACTORIAL HepG2 Assay for human Paired Box 6 (PAX6) (AID 2282956); settings: HepG2 CIS-FACTORIAL PAX6 reporter transcription, RNA readout; actives raise or lower the signal
Chain of Paired box protein Pax-6 (Homo sapiens) (P26367 whole entry, looked up): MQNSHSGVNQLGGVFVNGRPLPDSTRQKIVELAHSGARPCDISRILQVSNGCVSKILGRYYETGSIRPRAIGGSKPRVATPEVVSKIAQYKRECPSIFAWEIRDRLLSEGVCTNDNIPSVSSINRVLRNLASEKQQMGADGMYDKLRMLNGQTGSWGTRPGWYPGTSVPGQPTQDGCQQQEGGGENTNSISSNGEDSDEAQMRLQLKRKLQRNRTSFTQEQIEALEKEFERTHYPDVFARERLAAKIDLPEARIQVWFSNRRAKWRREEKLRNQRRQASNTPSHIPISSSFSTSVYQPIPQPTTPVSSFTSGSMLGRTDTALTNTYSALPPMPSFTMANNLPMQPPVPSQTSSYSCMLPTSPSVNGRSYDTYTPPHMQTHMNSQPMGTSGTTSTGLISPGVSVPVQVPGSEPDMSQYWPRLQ
How it was run: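 Values derive from bidirectional curve fitting of reporter mRNA signal relative to DMSO. HepG2 cells bearing transfected cis-regulated MRTUs were exposed for 24 h; transcripts were read by RT-PCR and capillary electrophoresis.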

[12] = ATG_PXRE_CIS: Attagene CIS-FACTORIAL HepG2 Assay for human Pregnane X Receptor Element (PXRE) (AID 2282957); settings: HepG2 Attagene CIS-FACTORIAL PXRE reporter, mRNA; actives raise or lower the signal
How it was run: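 Read-out: fluorescence of reporter-specific RT-PCR products resolved by capillary electrophoresis, fitted bidirectionally relative to DMSO. Human HepG2 liver cells carried transfected cis-promoter reporter units and were exposed to chemicals for 24 h.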

[13] = ATG_PPRE_CIS: Attagene CIS-FACTORIAL HepG2 Assay for human Peroxisome Proliferator-activated Response Element (PPRE) (AID 2282958); settings: HepG2 PPRE cis-element reporter, Attagene transcription factor profiling; actives raise or lower the signal
How it was run: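 HepG2, transient MRTU transfection (cis promoter elements, endogenous TFs). 24 h dosing. RNA → oligo(dT) RT → PCR → 6-FAM primer extension → HpaI digest → CE. Bidirectional fit vs DMSO.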

[14] = ATG_RORE_CIS: Attagene CIS-FACTORIAL HepG2 Assay for human RAR-related Orphan Receptor Element (RORE) (AID 2282959); settings: HepG2 Attagene cis-factorial RORE reporter, mRNA; actives raise or lower the signal
How it was run: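 Transient MRTU transfection of human HepG2 liver cells (FuGene 6); 24 h compound exposure; TriZol RNA, oligo(dT) RT, PCR, FAM labeling, HpaI cut, CE fragment analysis. DMSO = negative control/baseline.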

[15] = ATG_Sox_CIS: Attagene CIS-FACTORIAL HepG2 Assay for human SRY-box transcription factor (SOX) (AID 2282960); settings: HepG2 Attagene cis-factorial SOX reporter, mRNA; actives raise or lower the signal
How it was run: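 Endogenous factor activity in human liver HepG2 cells carrying transfected cis-regulated reporter units. RNA taken 24 h post-dose, reverse-transcribed, PCR-amplified and sized by capillary electrophoresis. Gain or loss of signal fitted relative to DMSO.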

[16] = target: Transcription factor Sp1 (Homo sapiens) (UniProt P08047); assay: ATG_Sp1_CIS: Attagene CIS-FACTORIAL HepG2 Assay for human Specificity Protein 1 (Sp1) (AID 2282961); settings: HepG2 Sp1 cis-reporter transcription, actives raise or lower the signal
Chain of Transcription factor Sp1 (Homo sapiens) (P08047 whole entry, looked up): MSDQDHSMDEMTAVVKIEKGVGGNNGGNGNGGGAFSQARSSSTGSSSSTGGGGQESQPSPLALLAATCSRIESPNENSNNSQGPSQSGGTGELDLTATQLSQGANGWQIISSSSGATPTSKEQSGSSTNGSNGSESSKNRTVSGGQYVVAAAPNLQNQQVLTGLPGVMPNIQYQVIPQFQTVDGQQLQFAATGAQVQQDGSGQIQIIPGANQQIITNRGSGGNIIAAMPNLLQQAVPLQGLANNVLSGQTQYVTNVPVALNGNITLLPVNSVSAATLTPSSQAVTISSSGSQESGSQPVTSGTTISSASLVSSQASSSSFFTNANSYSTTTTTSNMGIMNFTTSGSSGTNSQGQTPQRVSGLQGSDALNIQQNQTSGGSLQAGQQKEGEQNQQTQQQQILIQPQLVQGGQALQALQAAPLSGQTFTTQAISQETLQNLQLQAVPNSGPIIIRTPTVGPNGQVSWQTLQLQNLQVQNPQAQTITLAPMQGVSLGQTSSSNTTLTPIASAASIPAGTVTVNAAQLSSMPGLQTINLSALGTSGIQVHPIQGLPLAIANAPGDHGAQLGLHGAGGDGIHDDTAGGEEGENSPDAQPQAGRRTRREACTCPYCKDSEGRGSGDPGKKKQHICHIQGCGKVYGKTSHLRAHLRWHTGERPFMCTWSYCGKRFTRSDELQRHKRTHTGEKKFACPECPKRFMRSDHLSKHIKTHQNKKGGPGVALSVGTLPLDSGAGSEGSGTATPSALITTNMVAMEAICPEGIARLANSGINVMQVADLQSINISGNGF
How it was run: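 Transient MRTU-transfected HepG2, 24 h compound exposure. Total RNA → oligo(dT) RT → PCR of reporter → 6-FAM primer extension → HpaI digest → CE. Endpoint fitted both directions vs DMSO.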

[17] = ATG_SREBP_CIS: Attagene CIS-FACTORIAL HepG2 Assay for human Sterol Regulatory Element Binding (SREBP) (AID 2282962); settings: HepG2 Attagene cis-factorial SREBP reporter, mRNA; actives raise or lower the signal
How it was run: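 Values derive from bidirectional curve fitting with DMSO as baseline. The underlying measurement is reporter mRNA from cis-element-regulated units in transiently transfected HepG2, quantified by RT-PCR and capillary electrophoresis after 24 h exposure.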

[18] = target: Signal transducer and activator of transcription 3 (Homo sapiens) (UniProt P40763); assay: ATG_STAT3_CIS: Attagene CIS-FACTORIAL HepG2 Assay for human Signal Transducer and Activator of Transcription 3 (STAT3) (AID 2282963); settings: HepG2, Attagene cis-factorial STAT3 reporter transcription; actives raise or lower the signal
Chain of Signal transducer and activator of transcription 3 (Homo sapiens) (P40763 whole entry, looked up, the tested form may be a part): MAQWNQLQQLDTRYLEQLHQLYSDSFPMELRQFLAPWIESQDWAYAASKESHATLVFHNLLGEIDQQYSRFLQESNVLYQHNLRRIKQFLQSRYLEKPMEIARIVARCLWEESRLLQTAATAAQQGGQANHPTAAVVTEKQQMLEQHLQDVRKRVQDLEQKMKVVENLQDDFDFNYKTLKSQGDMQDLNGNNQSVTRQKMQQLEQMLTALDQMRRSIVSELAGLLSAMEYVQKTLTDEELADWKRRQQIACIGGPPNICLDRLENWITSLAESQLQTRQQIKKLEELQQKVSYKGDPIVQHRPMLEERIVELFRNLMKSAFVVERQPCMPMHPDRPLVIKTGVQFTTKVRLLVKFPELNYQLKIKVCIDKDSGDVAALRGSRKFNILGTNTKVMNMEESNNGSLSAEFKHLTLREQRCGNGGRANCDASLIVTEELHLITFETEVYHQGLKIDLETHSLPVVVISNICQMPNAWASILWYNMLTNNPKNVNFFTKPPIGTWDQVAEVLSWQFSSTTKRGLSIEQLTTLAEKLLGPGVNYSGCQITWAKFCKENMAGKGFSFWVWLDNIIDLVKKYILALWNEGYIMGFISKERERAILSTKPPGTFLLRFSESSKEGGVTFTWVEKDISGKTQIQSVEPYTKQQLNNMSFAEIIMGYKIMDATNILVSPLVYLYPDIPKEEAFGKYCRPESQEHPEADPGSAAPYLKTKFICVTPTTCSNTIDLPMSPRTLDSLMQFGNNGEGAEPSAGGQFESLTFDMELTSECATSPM
How it was run: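 Fluorescence intensity of 6-FAM-labelled reporter fragments, separated by capillary electrophoresis after RT-PCR, gave the signal. Cells were HepG2 transfected with cis-element reporter units and treated 24 h; fitting was bidirectional relative to DMSO.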

[19] = ATG_TA_CIS: Attagene CIS-FACTORIAL HepG2 Assay for human TA Basal Promoter (AID 2282964); settings: HepG2 Attagene CIS-factorial TA basal promoter reporter; actives raise or lower the signal
How it was run: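 Fluorescence from labelled RT-PCR reporter fragments, separated by capillary electrophoresis, gives the signal. Cells: HepG2 transiently carrying multiple reporter units, 24 h chemical dosing. Gain or loss relative to DMSO.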

[20] = target: Heat shock factor protein 1 (Homo sapiens) (UniProt Q00613); assay: ATG_HSE_CIS: Attagene CIS-FACTORIAL HepG2 Assay for human Heat Shock Transcription Factor 1 (HSE) (AID 2282953); settings: HepG2 HSE cis-reporter, Attagene RNA transcription; actives raise or lower the signal
Chain of Heat shock factor protein 1 (Homo sapiens) (Q00613 whole entry, looked up, the tested form may be a part): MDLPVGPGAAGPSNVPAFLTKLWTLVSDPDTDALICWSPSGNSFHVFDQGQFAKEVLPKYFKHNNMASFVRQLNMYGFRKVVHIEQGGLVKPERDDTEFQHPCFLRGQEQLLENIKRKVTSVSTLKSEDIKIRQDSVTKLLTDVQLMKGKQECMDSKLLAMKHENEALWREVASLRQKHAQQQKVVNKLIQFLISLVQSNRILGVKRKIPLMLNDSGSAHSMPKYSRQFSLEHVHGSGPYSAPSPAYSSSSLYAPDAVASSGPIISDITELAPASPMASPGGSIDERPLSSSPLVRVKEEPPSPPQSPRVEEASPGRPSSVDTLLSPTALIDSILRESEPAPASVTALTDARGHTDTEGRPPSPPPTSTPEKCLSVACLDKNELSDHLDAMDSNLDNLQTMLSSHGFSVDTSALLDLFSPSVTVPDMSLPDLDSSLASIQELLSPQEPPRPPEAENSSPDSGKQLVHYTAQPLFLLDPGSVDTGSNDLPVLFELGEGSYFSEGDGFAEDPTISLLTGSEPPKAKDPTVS
How it was run: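 Endogenous transcription factor activity captured via cis-promoter reporter units transfected into HepG2; treatment lasted 24 h. Fluorescence intensity of reporter fragments analysed with bidirectional curve fitting, DMSO baseline.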

Measured: AC50

CO/N=C(/C1=NOCCO1)c1ccccc1Oc1ncnc(Oc2ccccc2Cl)c1F
active: [4] 4.82 µM | [9] 8.64 µM | [10] 5.03 µM | [11] 9.47 µM | [12] 0.483 µM | [17] 1.25 µM
not listed: [20]
inactive: all other assays above

COCc1cnc(C2=NC(C)(C(C)C)C(=O)N2)c(C(=O)O)c1 (configuration not stated)
not listed: [20]
inactive: all other assays above

CN=C=S
active: [9] 26.1 µM | [13] 18.3 µM | [16] 13.3 µM | [17] 13.1 µM
not listed: [3]
inactive: all other assays above

Cc1ccc(N=CN(C)C=Nc2ccc(C)cc2C)c(C)c1
not listed: [2] | [13]
inactive: all other assays above

CC1(C)C(C(=O)OC(C#N)c2cccc(Oc3ccccc3)c2)C1(C)C (configuration not stated)
active: [9] 10.8 µM | [12] 1.74 µM | [13] 11 µM
not listed: [3]
inactive: all other assays above

COCC(=O)N(c1c(C)cccc1C)C(C)C(=O)OC (configuration not stated)
active: [12] 9.28 µM
not listed: [3]
inactive: all other assays above

CC(C)N1C(=O)N(c2ccccc2)CSC1=NC(C)(C)C
active: [12] 0.666 µM
not listed: [2]
inactive: all other assays above

CCOc1cc(C(C)(C)C)ccc1C1COC(c2c(F)cccc2F)=N1 (configuration not stated)
active: [9] 5.07 µM | [12] 0.593 µM
not listed: [3]
inactive: all other assays above

COc1ccc(-c2ccccc2)cc1NNC(=O)OC(C)C
active: [3] 13.2 µM | [7] 22.8 µM | [9] 22.7 µM | [10] 15.9 µM | [12] 3.69 µM | [17] 15.2 µM
not listed: [13] | [20]
inactive: all other assays above

CC(C)C1(C)N=C(c2ncccc2C(=O)O)NC1=O (configuration not stated)
inactive: all assays above

COC(=O)NC(=S)Nc1ccccc1NC(=S)NC(=O)OC
active: [10] 21.3 µM | [12] 7.61 µM | [13] 34 µM
inactive: all other assays above

Cc1c(COC(=O)[C@@H]2[C@H](/C=C(\Cl)C(F)(F)F)C2(C)C)cccc1-c1ccccc1
active: [10] 11.4 µM | [12] 2.31 µM
not listed: [3]
inactive: all other assays above

COc1cc(OC)nc(NC(=O)NS(=O)(=O)c2ncccc2OCC(F)(F)F)n1
active: [12] 63 µM
not listed: [20]
inactive: all other assays above
